Assay outcomes (PubChem)
UBC13 inh: inhibitors of human UBC13 polyubiquitin chain formation; TR-FRET; inhibition, % at 20 µM; P61088; 330,000 compounds, 0.47% hits; in the data active means inhibition above about 45%, passing the limit was not always enough
Target sequence (P61088 whole entry, looked up): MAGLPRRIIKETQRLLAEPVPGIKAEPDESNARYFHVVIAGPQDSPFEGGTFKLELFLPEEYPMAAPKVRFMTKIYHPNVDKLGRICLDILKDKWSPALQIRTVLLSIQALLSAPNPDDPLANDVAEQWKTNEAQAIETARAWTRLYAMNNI
Neddylation inh: inhibitors of human cullin neddylation | AID 651699 | P61081+Q13564 | TR-FRET cullin neddylation, biochemical | calls only at 25 µM | 360,000 compounds, 0.58% hits; in the data active means inhibition above about 36%
MBD2 DNA inh: inhibitors of human MBD2 binding to methylated oligonucleotide; TR-FRET; 370,000 compounds, 0.31% hits; inhibition, % at 4.4 µM; Q9UBB5; AID 686964; in the data active means inhibition above about 13%
UHRF1 binding: UHRF1 methyl-DNA binding inhibition. Q96T88. UHRF1 binding to methylated oligo, TR-FRET. inhibition, % at 4.4 µM. 370,000 compounds, 0.75% hits. AID 687016;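 further: UHRF1 SRA domain binding a hemimethylated CpG hairpin DNA probe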
UHRF1 DNA bind: UHRF1 methyl-oligo binding inhibition as MBD2 counter-screen; 1,000 compounds, 25% hits; inhibition, % at 4.4 µM; UHRF1 binding to methylated oligonucleotide, TR-FRET; shares compounds with MBD2 DNA inh;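 further: UHRF1 SRA domain binding a labeled hemimethylated CpG hairpin DNA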
MBD2 DBD conf: confirmation of human MBD2-DBD methylated oligonucleotide binding inhibitors; shares compounds with MBD2 DNA inh; TR-FRET MBD2-DBD binding to methylated oligonucleotide; inhibition, % at 4.4 µM; 1,000 compounds, 26% hits; in the data active means inhibition above about 14%
Hits are given with their value; - = inactive; . = no result shown. Compounds with a hit are over-represented: about 1.8% of the library has one in this group of screens. Unless noted, no stated cut-off is given here; in the data, active means inhibition above about 21%; inactive means the rest.

SMILES | UBC13 inh | Neddylation inh | MBD2 DNA inh | UHRF1 binding | UHRF1 DNA bind | MBD2 DBD conf
COC(=O)C(O)(c1c(C)[nH]n(-c2ccccc2)c1=O)C(F)(F)F (configuration not stated) | - | - | - | - | . | .
O=C1NC(=S)N(c2ccccc2)C(=O)/C1=C/c1ccco1 | - | - | 58 | 91 | 100 | 89
COc1ccc(-c2ccc3c(c2)CN(C(=O)CCc2ccccc2)Cc2cnnn2-3)cc1 | . | . | - | - | . | .
CCc1ccccc1NC(=O)CNC1CCCCC1 | - | - | - | - | . | .
Cc1ccc(/C=C2/C(=O)NC(=O)N(CCc3ccc(F)cc3)C2=O)o1 | - | - | - | - | . | .
CN1C(=O)/C(=C/c2cccn2-c2ccc3ccccc3c2)C(=O)NC1=S | - | - | - | - | . | .
COC(=O)C(Cc1ccc(N(CCCl)CCCl)cc1)N=Cc1ccccc1O (configuration not stated) | - | - | - | - | . | .
O=C1NC(=O)N(CCc2ccc(F)cc2)C(=O)/C1=C/c1ccco1 | - | - | 74 | 97 | 23 | 16
COc1ccccc1/C=C1\C(=O)NC(=S)N(c2ccccc2)C1=O | - | - | - | - | . | .
COC(=O)C1=C(c2ccccc2OCc2ccccc2)C[C@@H]2CC[C@H]1N2C(=O)NCc1ccc([N+](=O)[O-])cc1 | - | - | - | - | . | .
CN(C(=O)Oc1ccc(C(C)(C)C)cc1)c1ccccc1 | - | - | - | - | . | .
COC(=O)c1ccc(CC(C(=O)c2ccccc2)N(C)C)cc1 (configuration not stated) | - | - | - | - | . | .
O=C1NC(=S)NC(=O)C1=Cc1cccn1-c1ccc(O)cc1 | . | - | 14 | 32 | 41 | 24
Cc1ccc(-c2cc(-c3ccccc3)cc(-c3ccccc3)[n+]2-c2ccccc2C(=O)O)cc1 | - | . | 19 | 21 | - | 28
O=C(O)C1CN2CCC1CC2 (configuration not stated) | - | - | 14 | - | - | -
COC1C(C)OC(OC2CC(C)(O)Cc3cc4c(c(O)c32)C(=O)c2c(O)cc3c(c2C4=O)OC2OC3(C)C(O)C(N(C)C)C2O)C(OC)C1(C)OC (configuration not stated) | . | - | 107 | 97 | 102 | 109
COC(=O)C1=C(c2c(C)noc2C)C[C@@H]2CC[C@H]1N2C(=O)N1CCC(O)CC1 | - | - | 28 | - | - | -
CCOCCCn1c(N)c(C(=O)Nc2sc3c(c2C(=O)OC)CCCC3)c2nc3ccccc3nc21 | - | . | 14 | - | - | -
O=C(COc1ccc(Cl)cc1)NCCc1cnc[nH]1 | - | - | 52 | - | - | -
OCC12COC3c4ccccc4C(OC1)N32 (configuration not stated) | - | - | - | - | . | .
O=C(c1cccs1)C1CN2CCC1CC2 (configuration not stated) | - | - | - | - | . | .
COC(=O)C1=C(c2ccc(F)cc2OCc2ccccc2)C[C@@H]2CC[C@H]1N2C(=O)NCCOc1ccccc1Cl | - | - | 16 | - | - | -
CC[n+]1c(-c2ccccc2)c2cc(N)ccc2c2ccc(N)cc21 | . | - | 70 | 72 | 77 | 80
COC(=O)C1=C(c2c(C)noc2C)C[C@@H]2CC[C@H]1N2C(=O)N1CCC(C)CC1 | - | - | - | - | . | .
COc1cc(C(c2c(C)[nH]n(-c3ccccc3)c2=O)c2c(C)[nH]n(-c3ccccc3)c2=O)cc(OC)c1OC | - | - | 14 | - | - | -
SMILES | UBC13 inh | Neddylation inh | MBD2 DNA inh | UHRF1 binding | UHRF1 DNA bind | MBD2 DBD conf
CC(C)N1C(=O)/C(=C/C=C/c2ccco2)C(=O)N(Cc2ccco2)C1=O | - | - | 19 | 50 | - | -
Cc1ccc2ccccc2c1NC(=O)CNC1CCCCC1 | - | - | 18 | - | - | -
COc1cc2c(cc1OC)-c1c3c(cc4c1[C@@H](C2)N(C)CC4)OCO3 | - | - | 46 | 50 | 30 | 20
O=C1NC(=O)N(Cc2ccccc2)C(=O)/C1=C/C=C/c1ccco1 | - | - | - | - | . | .
Cc1c(C=O)c2ccccc2n1Cc1ccc([N+](=O)[O-])cc1 | - | - | - | - | . | .
C#CCCC[C@@H]1OC(=O)CNC(=O)C([C@@H](C)CC)NC(=O)[C@@H]2CCCN2C(=O)C([C@@H](C)CC)OC(=O)[C@H](Cc2ccccc2)N(C)C(=O)[C@H](C(C)C)NC(=O)C1(C)C (some centres not stated) | . | - | 15 | 43 | - | -
